14 molecules from PubChem BioAssay (NCATS) can be followed below.

Assay [1] can be described thus: AP1 Signaling Pathway (AID 357).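 Further: ME-180 reporter cells stimulated with EGF at its EC50 level; on the % scale 0 is the no-effect control and ±100 the full control effect.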 An outline of the steps: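 Read-out was the 460nm/530nm emission ratio (excitation 405nm) after CCF4 loading for 2.5 hours at room temperature. Cells carried an AP-1-driven beta-lactamase reporter, were stimulated with EC50 EGF plus compound for 5 hours, and AC50 values came from titrations.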
Assay [2] is described as follows: Cell Viability - Jurkat (AID 426;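 active means dose-dependent loss of cell ATP signal giving a full or clear fitted curve, ranked by lower potency value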;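 further: potency means the concentration at half of the fitted maximal effect; cells exposed to compound for 40 hours at 37 °C before ATP read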). Conditions: qHTS. The gist of the method: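 Cells of the human T-cell leukemia line Jurkat (E6-1) are seeded at 5000 per well, treated with compound across a concentration range for 40 hours at 37 °C, then lysed with CellTiter-Glo; luminescence reports ATP.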
A short description of assay [3]: Cell Viability - HepG2 (AID 433; calls by dose curve;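 further: potency means the concentration at half of the fitted maximal effect; potency for ATP loss meaning cytotoxicity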). Conditions: qHTS. The gist of the method:
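Read-out is luciferase-based quantitation of cellular ATP as a measure of viable HepG2 cells after 40 h treatment at 37 °C. Signal decrease is scaled between DMSO-only and 100 uM tamoxifen controls, with AC50 fitted by the Hill equation.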

A short description of assay [4]: Cell Viability - MRC5 (AID 434; calls by dose curve;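 further: potency means the concentration at half of the fitted maximal effect; potency reflects cytotoxicity seen as loss of intracellular ATP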). Conditions: MRC5 lung fibroblast viability, qHTS. An outline of the steps:
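AC50 values come from Hill-equation fits of intracellular ATP loss, measured by CellTiter-Glo luminescence. Normal lung fibroblasts (MRC5) had 40 hr compound treatment at 37 C, normalized between DMSO and 100 uM tamoxifen.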

Assay [5] in a line: Cell Viability - SK-N-SH (AID 435; calls by dose curve;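 further: potency means the concentration at half of the fitted maximal effect; compound exposure lasted 40 h at 37 °C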). Conditions: SK-N-SH neuroblastoma cell viability qHTS. An outline of the steps:
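Luminescent ATP signal served as the viability read-out after 40 hours of compound treatment of human neuroblastoma SK-N-SH cells. Concentration-response data, scaled between DMSO and 100 uM tamoxifen, gave AC50 values by standard Hill modeling.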

A short description of assay [6]: Stat Signaling Pathway (AID 446).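 Further: ME-180 cervical cancer cells given 40 pM IL-6 alongside compound; SIE-controlled beta-lactamase reporter measured as 460/530 nm FRET emission ratio; on the % scale 0 is the no-effect control and ±100 the full control effect.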 The settings on record: ME-180 (cervical carcinoma) SIE beta-lactamase reporter, IL-6 stimulated, 5 h. An outline of the steps:
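FRET read-out (405 nm excitation, 460/530 nm emission) of a beta-lactamase reporter under a STAT-inducible element in ME-180 cervical carcinoma cells. Cells with compound receive 40 pM IL-6 for 5 h. Values are normalised to AC90 stimulation and AC90 JAK-inhibitor controls.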

For assay [7], the target named is Glucocorticoid receptor (Homo sapiens) (UniProt P04150). As to the kind of experiment: GR-GFP Redistribution (AID 450;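 active means compounds whose dose series gives a full or clear partial fitted curve of increased nuclear translocation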; further: potency means the concentration at half of the fitted maximal effect). The settings on record: U2OS GR-GFP nuclear translocation, laser cytometry, 2 h.
The target of assay [8] is Mitogen-activated protein kinase 10 (Mus musculus) (UniProt Q61831). As to the kind of experiment: JNK3 AlphaScreen Assay (AID 530).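 Further: kinase came from lysate of stimulated human HepG2 cells; signal reports phosphorylation of biotinylated GST-cJun 1-79 at Ser73 with 10 µM ATP; on the % scale 0 is the no-effect control and ±100 the full control effect.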 An outline of the steps: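 qHTS titrations with 15 min compound pre-incubation before adding ATP (10 uM final). Read-out: AlphaScreen of Ser73-phosphorylated biotin-GST-cJun using HepG2 lysate JNK3 activated by IL-1β and TNFα.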
Assay [9] is described as follows: Cell Viability - N2a (AID 540; active means well fitted curve in the direction sought with a large enough effect; an effect the other way counts as inactive or inconclusive;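 further: cells exposed to compound for 40 h at 37 °C; plate controls were DMSO alone for no effect and tamoxifen control for full effect; nearly all actives have a fitted effect of over 45% in size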). Conditions: N2a mouse neuroblastoma cell viability; activity change, negative = cytotoxicity: at 92.2 µM (top of the series). An outline of the steps:
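Cytotoxicity was scored as loss of cellular ATP in N2a cells, a mouse neuroblastoma line. Compounds are applied in a qHTS concentration series for 40 hr at 37 °C.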

A short description of assay [10]: Cell Viability - HUV-EC-C (AID 542; active means well fitted curve in the direction sought with a large enough effect; an effect the other way counts as inactive or inconclusive; further: nearly all actives have a fitted effect of over 35% in size; further: potency means the concentration at half of the fitted maximal effect; on activity change, negative = cytotoxicity: on the % scale 0 is the no-effect control and ±100 the full control effect). The gist of the method:
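Cells were seeded at 1000 per well and incubated 5 hr at 37 °C before compound addition. After 40 hr at 37 °C, CellTiter-Glo reagent was added for 20 min and luminescence read. AC50 values came from Hill-equation modelling.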

Assay [11] can be described thus: Cell Viability - H-4-II-E (AID 543; active means well fitted curve in the direction sought with a large enough effect; an effect the other way counts as inactive or inconclusive; further: nearly all actives have a fitted effect of over 35% in size; further: potency means the concentration at half of the fitted maximal effect). An outline of the steps:
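Cells seeded at 1500 per well and rested 5 hr; compounds added; 40 hr incubation at 37 °C; CellTiter-Glo added, 20 min at room temperature; luminescence read. Hill-equation fits gave AC50.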

Assay [12] is described as follows: Cell Viability - SH-SY5Y (AID 544; active means well fitted curve in the direction sought with a large enough effect; an effect the other way counts as inactive or inconclusive;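 further: 0% = DMSO alone and -100% = 100 µM tamoxifen; nearly all actives have a fitted effect of over 55% in size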). Conditions: SH-SY5Y neuroblastoma cell viability; viability change, negative = cytotoxic: at 92.2 µM (top of the series). The gist of the method: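 Cells were plated at 1500 per well and allowed 5 hr at 37 °C. Compounds were added across a concentration range and incubated 40 hr at 37 °C. CellTiter-Glo was added for 20 min at room temperature before luminescence reading.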

Assay [13] in a line: Cell Viability - Renal Proximal Tubule (AID 545; active means well fitted curve in the direction sought with a large enough effect; an effect the other way counts as inactive or inconclusive;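 further: 0% = DMSO only and -100% = 100 µM tamoxifen; nearly all actives have a fitted effect of over 40% in size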). The settings on record: renal proximal tubule cells viability, primary cells of rat origin; activity change, negative = cytotoxicity: at 91.7 µM (top of the series). An outline of the steps:
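Luminescent ATP signal (CellTiter-Glo) served as the viability read-out after 40 hr compound exposure of freshly isolated rat proximal tubule cells at 37 °C. Concentration-dependent ATP loss was fitted with the Hill equation to give AC50.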

Assay [14] is described as follows: Cell Viability - Mesenchymal (AID 546; active means well fitted curve in the direction sought with a large enough effect; an effect the other way counts as inactive or inconclusive;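 further: cells exposed to compound for 40 hours before reading; 0% = DMSO only and -100% = 100 µM tamoxifen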). Conditions: mesenchymal cells viability, qHTS; activity change, negative = cytotoxicity: at 91.7 µM (top of the series). An outline of the steps:
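CellTiter-Glo luminescence (intracellular ATP, 20 min room temperature) after 40 hr compound exposure at 37 °C of 1000 glomerulus-derived human kidney mesenchymal cells/well; AC50 values obtained by fitting qHTS concentration-response data to the Hill equation.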

A short description of assay [15]: Cellular Toxicity (caspase-3) HepG2 (AID 654; active means well fitted curve in the direction sought with a large enough effect; an effect the other way counts as inactive or inconclusive; further: potency means the concentration at half of the fitted maximal effect). An outline of the steps:
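Caspase 3/7 activation in HepG2 is measured as rising luminescence after a 16 hr treatment at 37 °C. Values are scaled between DMSO basal and 100 uM tamoxifen, and AC50 is fitted with the Hill equation.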

Assay [16] deals with 3',5'-cyclic-AMP phosphodiesterase 4B (Homo sapiens) (UniProt Q07343). The assay can be described thus: qHTS Assay for Inhibitors of PDE-IV (AID 607; active means well fitted activation curve with a large enough effect in the main read-out, with a control signal flat, not every such curve was filed as active; further: % of control where 0% means no effect). An outline of the steps: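 Cell-based read-out of cAMP via a modified cyclic nucleotide-gated channel and membrane potential dye (535/590 nm) in HEK293 cells expressing PDE4 endogenously. Compounds tested up to 22.9 uM final; 100 uM RO 20-1724 reference.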

A short description of assay [17]: Cell Viability - BJ (AID 421; calls by dose curve;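 further: potency means the concentration at half of the fitted maximal effect; cells exposed to compound for 40 hours at 37 °C before readout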). The settings on record: BJ fibroblast viability, qHTS. The gist of the method:
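Cytotoxicity as drop in intracellular ATP (CellTiter-Glo, 20 min RT) after 40 hr compound exposure of BJ fibroblasts at 37 °C. Titrations scaled between DMSO and 100 uM tamoxifen, Hill-fitted for AC50.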

A short description of assay [18]: Cell Viability - Hek293 (AID 427;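 active means compounds whose dose-response curve shows a full or clear partial loss of cell viability, called from curve shape rather than a numeric limit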;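 further: potency means the concentration at half of the fitted maximal effect; cells exposed to compound for 40 hours at 37 °C before reading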). The settings on record: qHTS. The gist of the method: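 Luminescent ATP content (CellTiter-Glo, 20 min at room temperature) was measured after a 40 hr, 37 °C compound exposure of HEK293 cells. AC50 values came from Hill-equation fits of qHTS concentration-response data normalized to DMSO and 100 uM tamoxifen.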
Assay [19] can be described thus: Cell Viability - NIH 3T3 (AID 541; active means well fitted curve in the direction sought with a large enough effect; an effect the other way counts as inactive or inconclusive;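 further: plate controls were DMSO alone for no effect and tamoxifen positive control for full effect; nearly all actives have a fitted effect of over 25% in size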). The settings on record: NIH 3T3 cell viability, qHTS; at 92.2 µM (top of the series). An outline of the steps:
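Cells seeded at 1000/well, rested 5 hr at 37 °C, then dosed and incubated 40 hr at 37 °C. CellTiter-Glo added, 20 min room temperature, luminescence read. AC50 by Hill fit.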

Values joined by “and” are separate entries in the source; they are usually repeats but may differ in a detail not shown here. Equal values may be shown once. Unmarked numbers belong to inactive results. Records with an inconclusive call do not appear. Active and inactive are the calls of the source. Unless noted, the call rests on the fitted dose curve; in most records, active means well fitted curve in either direction with a large enough effect (not every such curve was filed as active); inconclusive means small, poorly fitted or top-dose-only effect, or another doubt; inactive means flat fitted curve, though single readings scatter. Some results are limits rather than exact numbers.

Sequence of Glucocorticoid receptor (Homo sapiens) (P04150 whole entry, looked up): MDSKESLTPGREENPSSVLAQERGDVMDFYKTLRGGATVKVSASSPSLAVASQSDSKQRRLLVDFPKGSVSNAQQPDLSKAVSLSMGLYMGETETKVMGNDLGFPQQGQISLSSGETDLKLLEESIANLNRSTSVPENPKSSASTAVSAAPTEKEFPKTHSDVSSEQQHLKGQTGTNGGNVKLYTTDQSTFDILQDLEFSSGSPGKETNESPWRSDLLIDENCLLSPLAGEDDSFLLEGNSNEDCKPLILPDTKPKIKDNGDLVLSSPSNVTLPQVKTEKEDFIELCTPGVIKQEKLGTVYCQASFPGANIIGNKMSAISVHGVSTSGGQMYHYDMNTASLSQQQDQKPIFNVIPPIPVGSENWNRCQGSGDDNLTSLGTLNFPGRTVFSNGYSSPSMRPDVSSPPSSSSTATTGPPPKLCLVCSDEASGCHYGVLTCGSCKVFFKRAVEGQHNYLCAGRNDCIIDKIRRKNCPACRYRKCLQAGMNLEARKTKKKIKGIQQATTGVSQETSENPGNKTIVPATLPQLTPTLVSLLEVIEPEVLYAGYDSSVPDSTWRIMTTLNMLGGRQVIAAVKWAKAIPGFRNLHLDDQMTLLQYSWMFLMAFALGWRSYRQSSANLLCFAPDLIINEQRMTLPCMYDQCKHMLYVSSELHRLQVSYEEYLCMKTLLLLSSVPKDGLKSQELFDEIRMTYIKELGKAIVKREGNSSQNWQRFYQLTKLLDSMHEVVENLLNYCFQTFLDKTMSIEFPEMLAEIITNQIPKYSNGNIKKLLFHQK
Sequence of 3',5'-cyclic-AMP phosphodiesterase 4B (Homo sapiens) (Q07343 whole entry, looked up): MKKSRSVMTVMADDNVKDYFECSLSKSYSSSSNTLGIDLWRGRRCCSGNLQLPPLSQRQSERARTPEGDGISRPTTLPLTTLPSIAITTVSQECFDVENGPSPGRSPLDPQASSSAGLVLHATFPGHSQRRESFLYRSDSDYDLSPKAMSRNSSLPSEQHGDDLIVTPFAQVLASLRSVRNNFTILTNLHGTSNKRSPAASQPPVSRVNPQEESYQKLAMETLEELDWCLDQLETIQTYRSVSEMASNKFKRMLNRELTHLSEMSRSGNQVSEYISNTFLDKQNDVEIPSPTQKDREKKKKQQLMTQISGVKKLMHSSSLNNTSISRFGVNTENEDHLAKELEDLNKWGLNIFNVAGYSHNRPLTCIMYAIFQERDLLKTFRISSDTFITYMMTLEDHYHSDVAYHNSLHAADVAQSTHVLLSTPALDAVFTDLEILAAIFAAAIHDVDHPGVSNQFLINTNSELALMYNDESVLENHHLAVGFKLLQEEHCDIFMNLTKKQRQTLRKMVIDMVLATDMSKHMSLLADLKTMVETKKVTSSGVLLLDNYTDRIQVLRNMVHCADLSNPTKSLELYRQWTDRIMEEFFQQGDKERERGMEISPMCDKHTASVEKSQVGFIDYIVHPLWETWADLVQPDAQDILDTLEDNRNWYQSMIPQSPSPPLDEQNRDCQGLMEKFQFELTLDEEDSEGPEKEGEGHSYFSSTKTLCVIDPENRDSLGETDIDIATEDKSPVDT

As for `CC/C(=C(\c1ccccc1)c1ccc(OCCN(C)C)cc1)c1ccccc1`, the call in assay [1] and in assay [8] was inactive. The Potency in [2] was 31.5 µM (active); in assay [3], 46.2 µM (active); in assay [4], 60.3 µM (active); in assay [5], 49.1 µM (active); in [7], > 46 µM and > 20.6 µM; in assay [10] it was 50.1 µM (active). Moreover, the Potency in assay [11] and in assay [15] was 50.1 µM (active) each time. Further, the activity, negative = inhibition was 14.2% in assay [6] (at 17.2 µM (top of the series)) and 2.62% in assay [6] (at 38 µM (top of the series)). For the same molecule, the activity change, negative = cytotoxicity is -117% (active) in assay [9], -109% (active) in assay [13] and -91.4% (active) in [14]. Besides, the viability change, negative = cytotoxic in [12] was -99.3% (active).
Consider `COc1ccccc1N1CCN(CCCNc2cc(=O)n(C)c(=O)n2C)CC1`, for which the result in assay [1], in [8] and in assay [16] was inactive. The activity, negative = inhibition was -0.455% in assay [6] (at 17.2 µM (top of the series)) and 1.93% in assay [6] (at 38 µM (top of the series)).
Take `CCN(CC)CCOC(=O)c1ccc(N)cc1`: the outcome in assay [1], in [8] and in [16] was inactive. Further, the results for the activity, negative = inhibition in assay [6] (at 17.2 µM (top of the series)) and in assay [6] (at 38 µM (top of the series)) were 13% and -13.6%, respectively.
As for `O=C1C[C@@H](c2ccc(O)cc2)Oc2cc(O)cc(O)c21`, the molecule was called inactive in assay [1], in assay [8] and in assay [16]. Moreover, in assay [6] (at 17.2 µM (top of the series)), the activity, negative = inhibition is 0.762%. For the same molecule, the Potency in assay [7] is > 20.6 µM and > 46 µM.
Regarding `CC1(C)CCC2=C(O1)c1ccccc1C(=O)C2=O`, the Potency in assay [7] was greater than 46 µM. Further, the outcome in assay [8] and in assay [16] was inactive.
Consider `O=C(O)Cc1cccc2ccccc12`, for which the Potency in assay [17], in [2], in assay [18], in assay [3], in [4] and in assay [5] was greater than 92 µM in each case. In addition, in assay [8], the result was inactive. For the same molecule, the Potency entry in [9], in assay [10], in assay [11], in [12], in [13] and in assay [14] was “inactive” each time. Moreover, in assay [15], the Potency entry is “inactive”. The activity change, negative = cytotoxicity in assay [19] was -29.6%.
With `CN(C)CCC(c1ccccc1)c1ccccn1` (stereo not drawn), the Potency in assay [17], in assay [2], in assay [18], in assay [3], in [4] and in assay [5] was greater than 92 µM each time. For the same molecule, the molecule was classed as inactive in [8]. Further, the Potency entry in [9], in assay [10], in assay [11], in assay [12], in assay [13] and in [14] was “inactive” throughout. Further, the Potency result in assay [15] is “inactive”. Moreover, the activity change, negative = cytotoxicity in [19] was -2.83%.
With `O=c1cc(-c2ccccc2)oc2cc(O)cc(O)c12`, in assay [7], the Potency is greater than 20.6 µM. Besides, the result in assay [16] was inactive.
As for `C[C@@H](O)[C@H]1C(=O)N2C(C(=O)O)=C(S[C@@H]3CN[C@H](C(=O)N(C)C)C3)[C@H](C)[C@H]12`, the molecule was classed as inactive in assay [1], in assay [8] and in assay [16]. Besides, in [6] (at 17.2 µM (top of the series)), the activity, negative = inhibition was -18.6%. In addition, in [7], the Potency was greater than 20.6 µM.
Consider `O=c1cc(-c2ccccc2)oc2cc(O)c(O)c(O)c12`, for which, in assay [7], the Potency was greater than 46 µM. In addition, the molecule was classed as inactive in assay [8] and in assay [16].
Consider `COc1ccc2c3c1OC1C[C@@H](O)C=C[C@@]31CCN(C)C2` (stereo partly drawn), for which the molecule was classed as inactive in [1], in assay [8] and in assay [16]. In assay [6] (at 17.2 µM (top of the series)), the activity, negative = inhibition is 12.6%. Further, the Potency in assay [7] is greater than 20.6 µM.
On to `CCn1cc(C(=O)O)c(=O)c2ccc(C)nc21`, for which the Potency in assay [17], in assay [2], in assay [18], in assay [3], in assay [4] and in [5] was greater than 92 µM in each case. Also, the Potency result in [9], in [10], in [11], in assay [12], in assay [13] and in assay [14] was “inactive” in each case. Also, the Potency entry in assay [15] is “inactive”. In [19], the activity change, negative = cytotoxicity was 4.63%.
As to `COc1ccc(Cc2nccc3cc(OC)c(OC)cc23)cc1OC`, the molecule was called inactive in assay [8].
`COc1ccc(-c2coc3cc(O)cc(O)c3c2=O)cc1`: the molecule was called inactive in assay [1] and in [8]. The activity, negative = inhibition in assay [6] (at 17.2 µM (top of the series)) was 5.25%. Further, in assay [7], the Potency is > 46 µM and > 20.6 µM.
